Measurements reported in PubChem BioAssay (NCATS).
Records with an inconclusive call do not appear. Entries that show only a call come without a potency. The source made the active and inactive calls. Calls come from the whole dose curve; as a rule, active = well fitted curve in the direction sought with a large enough effect; inconclusive = small, poorly fitted or top-dose-only effect, or another doubt; inactive = no such curve, though single readings can be large; an effect the other way counts as inactive or inconclusive.

Legend:
[1] = molecular target: ATP-dependent 6-phosphofructokinase (Trypanosoma brucei brucei) (UniProt O15648); assay: qHTS Assay to Find Inhibitors of T. brucei phosphofructokinase: hit validation (AID 492961);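 note: luminescence reports ADP formed as PFK phosphorylates fructose-6-phosphate with ATP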
Chain of ATP-dependent 6-phosphofructokinase (Trypanosoma brucei brucei) (O15648 whole entry, looked up): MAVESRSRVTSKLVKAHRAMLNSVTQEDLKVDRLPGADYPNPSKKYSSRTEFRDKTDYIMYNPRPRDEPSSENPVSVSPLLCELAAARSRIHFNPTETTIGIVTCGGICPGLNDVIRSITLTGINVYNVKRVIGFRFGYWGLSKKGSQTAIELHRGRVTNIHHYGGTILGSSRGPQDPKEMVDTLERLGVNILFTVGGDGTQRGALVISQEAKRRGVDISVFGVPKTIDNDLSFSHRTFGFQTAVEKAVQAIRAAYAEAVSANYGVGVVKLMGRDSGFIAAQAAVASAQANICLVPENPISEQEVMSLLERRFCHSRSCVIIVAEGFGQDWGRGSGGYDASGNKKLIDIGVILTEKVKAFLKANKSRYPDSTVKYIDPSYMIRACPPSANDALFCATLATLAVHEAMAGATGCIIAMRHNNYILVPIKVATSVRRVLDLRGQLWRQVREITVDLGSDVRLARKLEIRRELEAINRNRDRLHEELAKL
How it was run: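 ADP-Glo luminescence read-out of ADP formed by 1.25 nM PFK from 0.1 mM ATP and 0.5 mM F6P (TEA pH 8.0, 45 min, RT). Compounds titrated; activity normalized to no-enzyme and full-enzyme controls.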

[2] = tested on: 3D7; assay: qHTS profiling for inhibitors of Plasmodium falciparum proliferation (AID 504749); note: nearly all actives have a fitted effect of over 60% in size; note: potency is the fitted concentration of half-maximal effect; settings: P. falciparum in erythrocytes, SYBR Green DNA, 72 h; series mostly up to 28.7 µM
How it was run: (§1)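 Infected RBCs, 0.3% parasitemia/2.5% Hct final; cpd 72 h, 37 C, 5% CO2; lysis buffer with saponin/triton/SYBR Green I, o/n RT dark; FI 485/535; norm. to artemisinin (0.29 uM) and DMSO.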

[3] = tested on: AA1029; assay: as above; settings: P. falciparum in erythrocytes, SYBR Green DNA, 72 h; series mostly up to 28.7 µM
How it was run: as §1

[4] = tested on: ATS189; assay: as above; settings: P. falciparum in erythrocytes, SYBR Green DNA, 72 h; series mostly up to 28.7 µM
How it was run: as §1

[5] = tested on: CP185; assay: as above; settings: P. falciparum in erythrocytes, SYBR Green DNA, 72 h; series mostly up to 28.7 µM
How it was run: as §1

[6] = tested on: CP191; assay: as above; settings: P. falciparum in erythrocytes, SYBR Green DNA, 72 h; series mostly up to 28.7 µM
How it was run: as §1

[7] = tested on: CP238; assay: as above; settings: P. falciparum in erythrocytes, SYBR Green DNA, 72 h; series mostly up to 28.7 µM
How it was run: as §1

[8] = tested on: CP247; assay: as above; settings: P. falciparum in erythrocytes, SYBR Green DNA, 72 h; series mostly up to 28.7 µM
How it was run: as §1

[9] = tested on: CP260; assay: as above; settings: P. falciparum in erythrocytes, SYBR Green DNA, 72 h; series mostly up to 28.7 µM
How it was run: as §1

[10] = tested on: FAB9; assay: as above; settings: P. falciparum in erythrocytes, SYBR Green DNA, 72 h; series mostly up to 28.7 µM
How it was run: as §1

[11] = tested on: HB3; assay: as above; settings: P. falciparum in erythrocytes, SYBR Green DNA, 72 h; series mostly up to 28.7 µM
How it was run: as §1

[12] = tested on: ICS; assay: as above; settings: P. falciparum in erythrocytes, SYBR Green DNA, 72 h; series mostly up to 28.7 µM
How it was run: as §1

[13] = tested on: JCK; assay: as above; settings: P. falciparum in erythrocytes, SYBR Green DNA, 72 h; series mostly up to 28.7 µM
How it was run: as §1

[14] = tested on: N140; assay: as above; settings: P. falciparum in erythrocytes, SYBR Green DNA, 72 h; series mostly up to 28.7 µM
How it was run: as §1

[15] = tested on: P93_24; assay: as above; settings: P. falciparum in erythrocytes, SYBR Green DNA, 72 h; series mostly up to 28.7 µM
How it was run: as §1

[16] = tested on: P94_40; assay: as above; settings: P. falciparum in erythrocytes, SYBR Green DNA, 72 h; series mostly up to 28.7 µM
How it was run: as §1

[17] = tested on: PAD; assay: as above; settings: P. falciparum in erythrocytes, SYBR Green DNA, 72 h; series mostly up to 28.7 µM
How it was run: as §1

[18] = tested on: PC49; assay: as above; settings: P. falciparum in erythrocytes, SYBR Green DNA, 72 h; series mostly up to 28.7 µM
How it was run: as §1

[19] = tested on: TAB113; assay: as above; settings: P. falciparum in erythrocytes, SYBR Green DNA, 72 h; series mostly up to 28.7 µM
How it was run: as §1

[20] = molecular target: Cytochrome P450 3A4 (Homo sapiens) (UniProt P08684); assay: qHTS Assay for Activators of Cytochrome P450 3A4 (AID 885); note: nearly all actives have a fitted effect of over 65% in size
Chain of Cytochrome P450 3A4 (Homo sapiens) (P08684 whole entry, looked up): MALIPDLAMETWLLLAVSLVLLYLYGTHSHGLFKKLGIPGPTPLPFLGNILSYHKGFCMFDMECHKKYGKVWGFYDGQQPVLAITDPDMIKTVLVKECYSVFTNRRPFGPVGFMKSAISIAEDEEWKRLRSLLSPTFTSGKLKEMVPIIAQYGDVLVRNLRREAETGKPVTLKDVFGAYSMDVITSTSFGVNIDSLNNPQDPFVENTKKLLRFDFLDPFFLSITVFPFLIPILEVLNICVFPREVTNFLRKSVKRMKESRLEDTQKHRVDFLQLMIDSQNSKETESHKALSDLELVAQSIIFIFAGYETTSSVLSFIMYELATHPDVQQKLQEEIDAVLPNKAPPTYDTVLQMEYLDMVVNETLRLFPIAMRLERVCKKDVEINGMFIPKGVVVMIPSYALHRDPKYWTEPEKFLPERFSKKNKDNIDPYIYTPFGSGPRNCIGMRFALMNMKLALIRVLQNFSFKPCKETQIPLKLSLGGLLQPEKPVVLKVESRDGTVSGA
How it was run: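 Steps: enzyme/substrate mix dispensed; compound added, 10 min RT; NADPH regeneration solution added, 60 min RT; luciferin detection buffer stops reaction; 20 min later luminescence measured.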

CN1C(=O)CCC1c1cccnc1 (configuration not stated)
outcome [1]: inactive
Potency [2]: inactive
Potency [3]: inactive
Potency [4]: inactive
Potency [5]: inactive
Potency [6]: inactive
Potency [7]: inactive
Potency [8]: inactive
Potency [9]: inactive
Potency [10]: inactive
Potency [11]: inactive
Potency [12]: inactive
Potency [13]: inactive
Potency [14]: inactive
Potency [15]: inactive
Potency [16]: inactive
Potency [17]: inactive
Potency [18]: inactive
Potency [19]: inactive

N[C@H](Cc1ccc(O)c(O)c1)C(=O)O
Potency [2]: inactive
Potency [3]: inactive
Potency [4]: inactive
Potency [5]: inactive
Potency [6]: inactive
Potency [7]: inactive
Potency [8]: inactive
Potency [9]: inactive
Potency [10]: inactive
Potency [11]: inactive
Potency [12]: inactive
Potency [14]: inactive
Potency [15]: inactive
Potency [16]: inactive
Potency [17]: inactive
Potency [18]: inactive
Potency [19]: inactive

NCCC(=O)NCCc1cnc[nH]1
Potency [20]: inactive

N=C1Sc2ccccc2C2=NCCCN12
Potency [20]: inactive

CN=C(N)NCCCC(N)C(=O)O (configuration not stated)
outcome [1]: inactive
Potency [2]: inactive
Potency [3]: inactive
Potency [4]: inactive
Potency [5]: inactive
Potency [6]: inactive
Potency [7]: inactive
Potency [8]: inactive
Potency [9]: inactive
Potency [10]: inactive
Potency [11]: inactive
Potency [12]: inactive
Potency [13]: inactive
Potency [14]: inactive
Potency [15]: inactive
Potency [16]: inactive
Potency [17]: inactive
Potency [18]: inactive
Potency [19]: inactive

CN1C[C@H](C(=O)N[C@]2(C)O[C@@]3(O)C4CCCN4C(=O)[C@H](Cc4ccccc4)N3C2=O)C[C@@H]2c3cccc4[nH]cc(c34)C[C@H]21 (some centres not stated)
Potency [2]: 8.91 µM (active)
Potency [3]: 3.55 µM (active)
Potency [4]: 3.98 µM (active)
Potency [5]: 7.94 µM (active)
Potency [6]: 7.08 µM (active)
Potency [7]: 5.62 µM (active)
Potency [8]: 7.08 µM (active)
Potency [9]: 2 µM (active)
Potency [10]: 10 µM (active)
Potency [11]: 2.24 µM (active)
Potency [12]: 0.1 µM (active)
Potency [13]: 10 µM (active)
Potency [14]: 0.891 µM (active)
Potency [15]: 1.41 µM (active)
Potency [16]: 3.16 µM (active)
Potency [17]: 0.355 µM (active)
Potency [18]: 1.78 µM (active)
Potency [19]: 3.55 µM (active)

CC(C)(C)[C@]1(O)CCN2CC3c4ccccc4CCc4cccc(c43)[C@@H]2C1 (some centres not stated)
outcome [1]: inactive
Potency [3]: 7.94 µM (active)
Potency [6]: 8.91 µM (active)
Potency [12]: 10 µM (active)
Potency [13]: inactive
Potency [15]: 11.2 µM (active)
Potency [18]: inactive

CC(C)C[C@H]1C(=O)N2CCCC2[C@]2(O)O[C@](NC(=O)[C@@H]3C=C4c5cccc6[nH]c(Br)c(c56)C[C@H]4N(C)C3)(C(C)C)C(=O)N12 (some centres not stated)
outcome [1]: inactive
Potency [2]: 3.98 µM (active)
Potency [3]: 3.55 µM (active)
Potency [4]: 5.01 µM (active)
Potency [5]: 11.2 µM (active)
Potency [6]: 7.94 µM (active)
Potency [7]: 10 µM (active)
Potency [8]: 8.91 µM (active)
Potency [9]: 1.58 µM (active)
Potency [10]: 8.91 µM (active)
Potency [11]: 2.82 µM (active)
Potency [12]: 0.708 µM (active)
Potency [13]: 10 µM (active)
Potency [14]: 3.16 µM (active)
Potency [15]: 2.82 µM (active)
Potency [16]: 2.82 µM (active)
Potency [17]: 3.98 µM (active)
Potency [18]: 6.31 µM (active)
Potency [19]: 3.16 µM (active)

CCn1c(=O)c2[nH]c(-c3ccccc3)nc2n(CC)c1=O
Potency [20]: inactive

COC(=O)c1c(-c2cc(OC)c(OC)c(OC)c2)c2ccc(OCc3ccccn3)cc2c(=O)n1-c1ccc(N)cc1
Potency [20]: inactive

COc1cc2c(cc1OC)C(c1ccccc1)CN(C)CC2 (configuration not stated)
outcome [1]: inactive
Potency [2]: inactive
Potency [4]: inactive
Potency [5]: inactive
Potency [7]: inactive
Potency [9]: inactive
Potency [10]: inactive
Potency [11]: inactive
Potency [13]: inactive
Potency [14]: inactive
Potency [17]: inactive
Potency [19]: inactive

CCSC(N)=Nc1ccc(C(F)(F)F)cc1
Potency [20]: inactive

CCCC(=O)NCCc1c2n(c3ccc(OC)cc13)Cc1ccccc1-2
Potency [20]: inactive

NCCCCNS(=O)(=O)c1cccc2c(Cl)cccc12
Potency [20]: inactive

COc1ccc(CCNC[C@@H](O)c2ccc(O)cc2)cc1OC
outcome [1]: inactive
Potency [2]: inactive
Potency [3]: inactive
Potency [4]: inactive
Potency [5]: inactive
Potency [6]: inactive
Potency [7]: inactive
Potency [8]: inactive
Potency [9]: inactive
Potency [10]: inactive
Potency [11]: inactive
Potency [12]: inactive
Potency [13]: inactive
Potency [14]: inactive
Potency [15]: inactive
Potency [16]: inactive
Potency [17]: inactive
Potency [18]: inactive
Potency [19]: inactive
